# Measured values as given in paper PMC5540273 (PLoS ONE, 2017).
# Test system: CSNK2A2
# Details: concentration: 1 μM, replicates: in singlicate; n = 1
# 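Also: KINOMEscan kinase panel screen.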
row,Structure (SMILES),%Inh [%]
1,CN(c1ccc(NC(=O)Nc2cc(C(F)(F)F)ccc2F)cc1)c1ccnc(Nc2ccc(S(N)(=O)=O)cc2)n1 [GW809893],0
2,Cc1cccc(NC(=O)Nc2ccc(Oc3ncnc4ccn(C)c34)cc2)c1,0
3,Cl.c1ccc(-c2ccc3c(Nc4ccc5[nH]ccc5c4)ccnc3c2)nc1 [GW440138],0
4,CN1CCN(CCCNc2nccc(-c3c(-c4ccc(F)cc4)nn4cc(C(F)(F)F)ccc34)n2)CC1 [GW621581],0
5,C[C@@H](Oc1cc(-n2cnc3cc(-c4ccnc(NCCS(C)(=O)=O)c4)ccc32)sc1C(N)=O)c1ccccc1Cl [GSK907232],37
6,Cc1cccc(Nc2nc(N[C@H]3CCNC3)ncc2C(N)=O)c1.Cl [GSK2197149],0
7,CCc1ccc(-c2ccc3c(c2)-c2c(cnn2C)S(=O)(=O)N3C)cc1,10
8,COc1cc(Nc2ncc3c(C)nc(-c4cc5ccccc5[nH]4)n3n2)cc(OC)c1OC [GW869516],99.7
9,Cc1ccc(S(=O)(=O)Nc2ccc(Nc3nccc(Nc4cccc5[nH]ncc45)n3)cc2)cc1 [GSK581271],0
10,COc1ccc(Nc2nccc(NCCNC(=O)c3cc4ccccc4s3)n2)cc1 [GSK1379896],15
11,CN1CCN(Cc2cccc(-c3ccc4c(Nc5ccc(Oc6ccccc6)cc5)ccnc4c3)c2)CC1 [GW578342],0
12,COc1ccc(Nc2nccc(N3CCC(NC(=O)Nc4cccc(OC)c4)C3)n2)cc1 (centres unmarked) [GSK1379742],0
13,O=C(Nc1n[nH]c2cc(-c3ccoc3)ccc12)C1CC1 [SB-738481],66
14,Nc1ncnc2c1nc(-c1ccccc1)n2-c1ccccc1 [SKF-97293],13
15,COc1ccc(CNC(=O)NC2CCN(c3ccnc(Nc4ccc(F)cc4)n3)CC2)cc1 [GSK1379788],0
16,Cc1occc1-c1ncc(OC[C@@H](N)Cc2c[nH]c3ccccc23)cc1-c1ccc2[nH]nc(C)c2c1.O=C(O)C(F)(F)F [GSK682037],8
17,c1ccc(-c2n[nH]cc2Nc2ccnc3ccccc23)nc1 [GW694077],68
18,O=C(Nc1cccc(-c2nn3ncccc3c2-c2ccnc(Nc3ccccc3)n2)c1)c1c(F)cccc1F [GSK198271],11
19,Nc1n[nH]c2cnc(-c3ccccc3)cc12 [SB-642124],27
20,CC(=O)Nc1nc2cnc(Nc3cc(NC(=O)c4cccc(C5(C#N)CC5)c4Cl)ccc3C)nc2s1,0
21,O=C(Nc1n[nH]c2nc(-c3ccc(O)cc3)ccc12)C1CC1 [SB-710363],87
22,Cn1cc(-c2[nH]c3cc(NC(=O)[C@H](N)C4CCCCC4)cc4c3c2C=NNC4=O)cn1,77
23,O=C(Nc1cccc(-c2nn3ccccc3c2-c2ccnc(Nc3cccc(F)c3)n2)c1)c1c(F)ccc(F)c1Cl [GSK357952],12
24,O=C(Nc1ccccc1F)NC1CCN(c2ccnc(Nc3ccc(F)cc3)n2)CC1 [GSK1379800],0
25,CSc1cccc2c(-c3ccncn3)c(-c3ccc(F)cc3)nn12 [GW514786],13
26,COc1ccc(-c2coc3ccc(-c4nnc(SCc5ccc(OC)c(C(F)(F)F)c5)o4)cc23)cc1,24
